Calls of active or inactive are those of the source. The calls were made as follows: active = hit-call score of the fitted dose curve at least 0.9, where 1 is the maximum; inactive = score below 0.9.
Read-out: Intercellular Adhesion Molecule 1 (ICAM1), ICAM1 (gene 3383)
Experiment: BSK_3C_ICAM1: BioMAP Diversity Plus: 3C Assay for Intercellular Adhesion Molecule 1 (ICAM1) Biomarker Activity (AID 2283003)
Details: primary human endothelial cells (HUVEC); actives raise or lower the signal
Method: BSK_3C is a cell-based, multiplexed-readout assay that uses umbilical vein endothelium, a human vascular primary cell, with measurements taken at 24 hours after chemical dosing in a 96-well plate.BSK_3C_ICAM1 is an assay component measured in the BSK_3C assay. It measures ICAM-1 antibody related to regulation of gene expression using ELISA technology.Data from the assay component BSK_3C_ICAM1 was analyzed into 1 assay endpoint. This assay endpoint, BSK_3C_ICAM1, was analyzed with bidirectional fitting relative to DMSO as the negative control and baseline of activity. Using a type of binding reporter, gain or loss-of-signal activity can be used to understand changes in the signaling as they relate to the gene ICAM1. Furthermore, this assay endpoint can be referred to as a primary readout, because this assay has produced multiple assay endpoints where this one serves a signaling function. To generalize the intended target to other relatable targets, this assay endpoint is annotated to the cell adhesion molecules intended target family, where the subfamily is Immunoglobulin CAM.
The levels of cell surface (or secreted, indicated by the prefix "s") biomarker endpoints were measured by ELISA. Overt cytotoxicity to cells in confluent adherent cultures (all systems other than the BT system) was assessed by measuring total protein levels using sulforhodamine B (SRB) staining in parallel cultures at the time of biomarker measurements, indicated as SRB endpoints. For proliferation assays for adherent cell types, individual cell types are cultured at sub-confluence and relative cell numbers quantified by SRB staining at time points optimized for each system (48 h: 3C and CASM3C systems; 72 h: BT and HDF3CGF systems; 96 h: SAg system). SRB was performed by staining cells with 0.1% SRB after fixation with 10% TCA and reading wells at 560 nm.Viability and proliferation of PBMC (T cells) was quantified by Alamar Blue reduction for the SAg and BT systems. For PBMC viability (referred to as PBMC Cytotoxicity within the assay endpoint names), cells were plated (75,000/well in a 96-well plate) and then chemical samples added for 1 h before addition of activators, SEB and TSST-1 (20 ng/mL final concentration each). Cells were incubated for 90 h. Then, Alamar Blue (20 uL/well) (Invitrogen, Cat DAL1100) was added for 6 h, and the plates were read with a fluorescence microplate reader at 546/580 nm (excitation/emission). For PBMC proliferation, cells were plated and activated as above but incubated for only 16 h prior to addition of Alamar Blue. Plates were read after 6 h.

| SMILES | AC50 | outcome |
| --- | --- | --- |
| CCN(CC)C(=O)c1cc(S(=O)(=O)Cc2ccccc2)c(N2CCC(c3ccccc3)CC2)cc1N(CC)CCN(C)C | 28.7 µM (active) | – |
| CCCCCCCCOC(=O)c1cc(O)c(O)c(O)c1 | 35.5 µM (active) | – |
| Clc1ccccc1C(c1ccccc1)(c1ccccc1)n1ccnc1 | 31.5 µM (active) | – |
| CCCCOC(=O)CC(CC(=O)OCCCC)(OC(C)=O)C(=O)OCCCC | – | inactive |
| Cc1ccc2oc(CN(Cc3ccccc3)C(=O)Nc3c(F)cc(F)cc3F)c(-c3ccc(Cl)cc3)c2c1 | – | inactive |
| O=C(O)c1ccccc1-n1cc(C(=O)O)c(=O)c2cc(Nc3c(F)cc(F)cc3Cl)c(Cl)cc21 | – | inactive |
| OC12N=C(c3ccccc3)SC1Cc1cc(Cl)ccc12 (stereo not given) | – | inactive |
| Clc1cc(Cl)c2c(c1)N=C1CCCCCN1C2 | – | inactive |
| CCCCCCCC[Si](OCC)(OCC)OCC | – | inactive |
| CC/C(=C(/CC)c1ccc(O)cc1)c1ccc(O)cc1 | 32.8 µM (active) | – |
| CCCCCCCCOc1ccc(C(=O)c2ccccc2)c(O)c1 | – | inactive |
| CN(C)C(=O)C1(N2CCCCC2)CCN(CC[C@@]2(c3ccc(Cl)c(Cl)c3)CN(C(=O)c3ccccc3)CCO2)CC1 | 36.8 µM (active) | – |
| Cc1ncc(CO)c(CO)c1O | – | inactive |
| O=C1CCC(C2CCCCC2)CC1 | – | inactive |
| CN(C[C@@H](CC[N+]12CCC(C3CCCCC3)(CC1)CC2)c1ccc(Cl)c(Cl)c1)C(=O)c1cc(C(F)(F)F)cc(C(F)(F)F)c1 | 39 µM (active) | – |
| CC[C@H](NC(=O)c1cc(F)ccc1NS(=O)(=O)c1cccc2cccnc12)c1ccccc1 | – | inactive |
| CCCCCc1ccc(N)cc1 | – | inactive |
| CCCOC(=O)c1cc(O)c(O)c(O)c1 | – | inactive |
| CN1C(=O)CC[C@H]1c1cccnc1 | – | inactive |
| COCC(C)OCC(C)OCC(C)O (stereo not given) | – | inactive |

| SMILES | AC50 | outcome |
| --- | --- | --- |
| Cc1cccc2ccccc12 | – | inactive |
| O=c1ccc2ccccc2o1 | – | inactive |
| COc1cccc([C@H](O)C2CCN(CCc3ccc(F)cc3)CC2)c1OC | – | inactive |
| O=CCCCC=O | – | inactive |
| O=C1O[C@H]([C@@H](O)CO)C(O)=C1O | – | inactive |
| NCc1cccc(C2CCN(C(=O)c3ccc(C#Cc4ccccc4F)o3)CC2)c1 | 30.1 µM (active) | – |
| Cc1cn([C@H]2C[C@H](N=[N+]=[N-])[C@@H](CO)O2)c(=O)[nH]c1=O | – | inactive |
| O=C(O)c1ccccc1C(=O)OCc1ccccc1 | – | inactive |
| CCCCCCCCCCCO | 36.8 µM (active) | – |
| C[C@]12CC[C@@H]3c4ccc(O)cc4CC[C@H]3[C@@H]1CCC2=O | – | inactive |
| COc1ccc2cc(S(=O)(=O)N[C@H](CC(=O)N[C@H](Cc3ccc(CN4[C@H](C)CCC[C@@H]4C)cc3)C(=O)N(C)C(C)C)c3ccc4c(c3)OCO4)ccc2c1 | – | inactive |
| Cc1oc2c(NC(=O)c3c(Cl)cccc3Cl)cccc2c1C(C)(C)O | – | inactive |
| C[C@]12CC[C@@H]3c4ccc(O)cc4CC[C@H]3[C@@H]1CC[C@H]2O | – | inactive |
| CO[C@H]1/C=C/O[C@@]2(C)Oc3c(C)c(O)c4c(O)c(c(/C=N/N5CCN(C)CC5)c(O)c4c3C2=O)NC(=O)/C(C)=C\C=C\[C@H](C)[C@H](O)[C@@H](C)[C@@H](O)[C@@H](C)[C@H](OC(C)=O)[C@@H]1C | – | inactive |
| O=C(O)Cn1c(=O)n(Cc2ccc(Br)cc2F)c(=O)c2ccc(Cl)cc21 | – | inactive |
| CC1(C)NC(=O)N(c2ccc([N+](=O)[O-])c(C(F)(F)F)c2)C1=O | – | inactive |
| Oc1ccccc1 | – | inactive |
| CC(=O)N1CCN(c2ccc(OC[C@H]3CO[C@](Cn4ccnc4)(c4ccc(Cl)cc4Cl)O3)cc2)CC1 | – | inactive |
| Cc1ccc(C(C)C)cc1 | – | inactive |
| O=C1c2ccccc2C(=O)N1CCc1noc(-c2ccc(CN3CCCCCC3)s2)n1 | – | inactive |

— PubChem BioAssay (EPA / NIEHS)
